This passage reports outcome and AC50 results from PubChem BioAssay (EPA / NIEHS).

Activity calls are given as the source filed them. How the source made its calls: active means hit-call score of the fitted dose curve at least 0.9, where 1 is the maximum; inactive means score below 0.9.

Holding throughout (details): mRNA level, 48 h; actives raise or lower the signal
Read-out in assay [1]: ABC Transporter (ABCB11), ABCB11 (gene 8647)
Nature of the assay: LTEA_HepaRG_ABCB11: Life Technologies and Expression Analysis (LTEA) Assay for ABC Transporter (ABCB11) using HepaRG (AID 2283463). An outline of the steps: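 HepaRG, 48 h exposure, 8-pt half-log CRC top 100 uM, 0.5% DMSO vehicle, duplicates. Readout: TaqMan qRT-PCR of ABCB11 mRNA, housekeeping-normalized (ACTB/GAPDH/POLR2A). Bidirectional fit vs DMSO baseline.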

Read-out in assay [2]: Broad substrate specificity ATP-binding cassette transporter ABCG2 (Homo sapiens) (UniProt Q9UNQ0)
Nature of the assay: LTEA_HepaRG_ABCG2: Life Technologies and Expression Analysis (LTEA) Assay for ABC Transporter (ABCG2) using HepaRG (AID 2283465). The procedure, abridged: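 HepaRG, 48 h exposure, 8-pt half-log series from 100 uM, 0.5% DMSO vehicle, duplicates. Readout: ABCG2 transcript by qRT-PCR (Fluidigm array), housekeeping-normalized; bidirectional curve fit relative to DMSO baseline.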

Read-out in assay [3]: ATP-citrate lyase (ACLY), ACLY (gene 47)
As to the kind of experiment: LTEA_HepaRG_ACLY: Life Technologies and Expression Analysis (LTEA) Assay for ATP-citrate lyase (ACLY) using HepaRG (AID 2283466). The procedure, abridged:
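qRT-PCR readout of ACLY transcript after 48 h chemical treatment of HepaRG cells; expression normalized to three housekeeping genes. Eight-point half-log series, highest 100 uM, 0.5% DMSO vehicle. Gain or loss fitted against DMSO baseline.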

Read-out in assay [4]: Peroxisomal acyl-coenzyme A oxidase 1 (ACOX1) gene, ACOX1 (gene 51)
Nature of the assay: LTEA_HepaRG_ACOX1: Life Technologies and Expression Analysis (LTEA) Assay for Peroxisomal acyl-coenzyme A oxidase 1 (ACOX1) gene using HepaRG (AID 2283467). The procedure, abridged:
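HepaRG, 48 h chemical exposure, 8-pt half-log series from 100 uM top, 0.5% DMSO vehicle, duplicates. Readout: ACOX1 mRNA by Fluidigm qRT-PCR, housekeeping-normalized; bidirectional fit vs DMSO baseline.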

Read-out in assay [5]: Alkaline Phosphatase, Placental (ALPP) gene, ALPP (gene 250)
As to the kind of experiment: LTEA_HepaRG_ALPP: Life Technologies and Expression Analysis (LTEA) Assay for Alkaline Phosphatase, Placental (ALPP) gene using HepaRG (AID 2283468). An outline of the steps:
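Differentiated human HepaRG cells were plated and cultured 48 h, then exposed in duplicate for 48 h in serum-free induction medium to eight half-log concentrations from 100 uM in 0.5% DMSO. ALPP mRNA was measured by TaqMan qRT-PCR, normalized to ACTB, GAPDH, POLR2A.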

Read-out in assay [6]: Bcl-2 (BAD) gene, BAD (gene 572)
As to the kind of experiment: LTEA_HepaRG_BAD: Life Technologies and Expression Analysis (LTEA) Assay for Bcl-2 (BAD) gene using HepaRG (AID 2283469). The procedure, abridged:
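HepaRG, 48 h exposure, 8-pt half-log curve from 100 uM in 0.5% DMSO, duplicates. Readout: TaqMan qRT-PCR for BAD mRNA, housekeeping-normalised (ACTB/GAPDH/POLR2A); gain or loss fitted against DMSO baseline.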

Read-out in assay [7]: Bcl-2 (BAX) gene, BAX (gene 581)
Nature of the assay: LTEA_HepaRG_BAX: Life Technologies and Expression Analysis (LTEA) Assay for Bcl-2 (BAX) gene using HepaRG (AID 2283470). The procedure, abridged:
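Gene expression measured by Fluidigm qRT-PCR with three housekeeping genes for normalisation. HepaRG cells, plated 48 h beforehand, treated 48 h at up to 100 uM (8-point, half-log) in 0.5% DMSO. Bidirectional fitting versus DMSO.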

Read-out in assay [8]: adenosine kinase (ADK) gene, ADK (gene 132)
As to the kind of experiment: LTEA_HepaRG_ADK: Life Technologies and Expression Analysis (LTEA) Assay for adenosine kinase (ADK) gene using HepaRG (AID 2283471). The procedure, abridged:
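HepaRG (human liver), 48 h chemical exposure, 8-pt half-log series, top 100 uM, 0.5% DMSO vehicle. Readout: ADK mRNA by qRT-PCR vs housekeeping genes; bidirectional curve fit relative to DMSO baseline.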

Read-out in assay [9]: Alpha-fetoprotein (AFP) gene, AFP (gene 174)
As to the kind of experiment: LTEA_HepaRG_AFP: Life Technologies and Expression Analysis (LTEA) Assay for Alpha-fetoprotein (AFP) gene using HepaRG (AID 2283472). The procedure, abridged:
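AFP transcript measured by TaqMan qRT-PCR with three housekeeping genes for normalization, after 48 h chemical treatment of HepaRG cells (top 100 uM, half-log steps, 0.5% DMSO). Gain or loss fitted against vehicle.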

Read-out in a further assay: BCL2L11 (gene 10018)
Nature of the assay: LTEA_HepaRG_BCL2L11: Life Technologies and Expression Analysis (LTEA) Assay for Bcl-2 (BCL2L11) gene using HepaRG (AID 2283473). The procedure, abridged:
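Differentiated human HepaRG cells in serum-free induction medium were exposed in duplicate for 48 h to eight concentrations (top 100 uM, half-log steps, 0.5% DMSO). BCL2L11 mRNA was quantified by TaqMan qRT-PCR, normalized to ACTB/GAPDH/POLR2A, bidirectional fit versus DMSO.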

Read-out in assay [10]: Apolipoprotein A-V (APOA5) gene, APOA5 (gene 116519)
As to the kind of experiment: LTEA_HepaRG_APOA5: Life Technologies and Expression Analysis (LTEA) Assay for Apolipoprotein A-V (APOA5) gene using HepaRG (AID 2283474). The procedure, abridged:
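Differentiated human HepaRG cells were exposed in duplicate for 48 h to eight half-log concentrations from 100 uM in 0.5% DMSO. APOA5 mRNA was quantified by TaqMan qRT-PCR, normalized to ACTB, GAPDH and POLR2A, and fitted bidirectionally against DMSO.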

Read-out in assay [11]: Apoptosis regulator Bcl-2 (Homo sapiens) (UniProt P10415)
Nature of the assay: LTEA_HepaRG_BCL2: Life Technologies and Expression Analysis (LTEA) Assay for Bcl-2 gene using HepaRG (AID 2283475). An outline of the steps: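 qRT-PCR of BCL2 transcript, normalized to three housekeeping genes (ACTB, GAPDH, POLR2A), after 48 h chemical exposure of HepaRG cells; concentrations top 100 uM with half-log dilutions, 0.5% DMSO vehicle, duplicates; changes up or down fitted relative to vehicle.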

Read-out in assay [12]: Bcl-2 (BID) gene, BID (gene 637)
As to the kind of experiment: LTEA_HepaRG_BID: Life Technologies and Expression Analysis (LTEA) Assay for Bcl-2 (BID) gene using HepaRG (AID 2283476). The procedure, abridged: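 Duplicate 48 h treatments of HepaRG cells in serum-free induction medium spanned 100 uM downward in half-log steps, 0.5% DMSO. Transcript change quantified by qRT-PCR against three housekeeping genes, fitted up or down versus DMSO.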

Read-out in the next assay: Caspase-3 (Homo sapiens) (UniProt P42574)
Nature of the assay: LTEA_HepaRG_CASP3: Life Technologies and Expression Analysis (LTEA) Assay for cysteine-aspartic acid protease (CASP3) using HepaRG (AID 2283477). The procedure, abridged:
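Differentiated human HepaRG cells in serum-free induction medium were exposed 48 h to 8-point half-log concentrations from 100 uM (0.5% DMSO vehicle). CASP3 mRNA was measured by qRT-PCR, normalised to ACTB, GAPDH and POLR2A, with bidirectional fitting against DMSO.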

Read-out in assay [13]: Cytochrome P450 (CYP1A2), CYP1A2 (gene 1544)
Nature of the assay: LTEA_HepaRG_CYP1A2: Life Technologies and Expression Analysis (LTEA) Assay for Cytochrome P450 (CYP1A2) using HepaRG (AID 2283479). The procedure, abridged: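 Differentiated human HepaRG cells in serum-free induction medium were exposed in duplicate for 48 h to 8-point half-log concentrations up to 100 uM in 0.5% DMSO. CYP1A2 mRNA measured by qRT-PCR, normalized to ACTB, GAPDH, POLR2A; bidirectional fit vs DMSO.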

Read-out in assay [14]: cysteine-aspartic acid protease (CASP8), CASP8 (gene 841)
As to the kind of experiment: LTEA_HepaRG_CASP8: Life Technologies and Expression Analysis (LTEA) Assay for cysteine-aspartic acid protease (CASP8) using HepaRG (AID 2283480). An outline of the steps:
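qRT-PCR readout of CASP8 mRNA, normalized to three housekeeping genes, after 48 h chemical exposure of HepaRG cells; 8-point half-log series, top 100 uM, 0.5% DMSO vehicle. Bidirectional curve fitting against DMSO baseline.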

Read-out in assay [15]: Cytochrome P450 (CYP2B6), CYP2B6 (gene 1555)
As to the kind of experiment: LTEA_HepaRG_CYP2B6: Life Technologies and Expression Analysis (LTEA) Assay for Cytochrome P450 (CYP2B6) using HepaRG (AID 2283481). An outline of the steps: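 Differentiated HepaRG cells, serum-free induction medium, exposed 48 h in duplicate to 8-point half-log concentrations from 100 uM in 0.5% DMSO. CYP2B6 mRNA by qRT-PCR, normalized to ACTB, GAPDH, POLR2A; bidirectional fit versus DMSO.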

Read-out in assay [16]: Cytochrome P450 2C19 (Homo sapiens) (UniProt P33261)
Nature of the assay: LTEA_HepaRG_CYP2C19: Life Technologies and Expression Analysis (LTEA) Assay for CYP2C19 using HepaRG (AID 2283482). An outline of the steps:
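Differentiated human HepaRG cells were exposed for 48 h in serum-free induction medium to 8 concentrations (top 100 uM, half-log steps, 0.5% DMSO). CYP2C19 mRNA was measured by qRT-PCR, normalized to ACTB/GAPDH/POLR2A, and fitted bidirectionally against DMSO.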

Read-out in assay [17]: Cytochrome P450 (CYP24A1), CYP24A1 (gene 1591)
Nature of the assay: LTEA_HepaRG_CYP24A1: Life Technologies and Expression Analysis (LTEA) Assay for Cytochrome P450 (CYP24A1) using HepaRG (AID 2283478). The procedure, abridged: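 Differentiated HepaRG cells, pre-cultured 48 h, were exposed in duplicate for 48 h in serum-free induction medium to 8 half-log concentrations (top 100 uM, 0.5% DMSO). CYP24A1 mRNA was quantified by TaqMan qRT-PCR, normalized to ACTB/GAPDH/POLR2A, fitted bidirectionally versus DMSO.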

Cytochrome P450 2C19 (Homo sapiens), sequence (P33261 whole entry, looked up): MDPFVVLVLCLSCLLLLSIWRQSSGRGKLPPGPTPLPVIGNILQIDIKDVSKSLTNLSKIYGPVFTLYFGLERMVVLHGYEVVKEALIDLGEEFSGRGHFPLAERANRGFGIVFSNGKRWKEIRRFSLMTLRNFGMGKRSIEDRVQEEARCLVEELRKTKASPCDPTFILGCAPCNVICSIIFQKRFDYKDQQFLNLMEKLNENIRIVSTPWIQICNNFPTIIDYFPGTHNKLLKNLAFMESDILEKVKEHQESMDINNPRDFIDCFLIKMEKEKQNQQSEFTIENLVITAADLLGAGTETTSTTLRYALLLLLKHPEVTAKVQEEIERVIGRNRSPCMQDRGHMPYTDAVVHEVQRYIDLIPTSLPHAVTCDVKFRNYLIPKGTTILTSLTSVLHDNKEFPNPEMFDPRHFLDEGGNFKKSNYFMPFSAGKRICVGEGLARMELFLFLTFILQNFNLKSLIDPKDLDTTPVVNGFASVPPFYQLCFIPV
Broad substrate specificity ATP-binding cassette transporter ABCG2 (Homo sapiens), sequence (Q9UNQ0 whole entry, looked up): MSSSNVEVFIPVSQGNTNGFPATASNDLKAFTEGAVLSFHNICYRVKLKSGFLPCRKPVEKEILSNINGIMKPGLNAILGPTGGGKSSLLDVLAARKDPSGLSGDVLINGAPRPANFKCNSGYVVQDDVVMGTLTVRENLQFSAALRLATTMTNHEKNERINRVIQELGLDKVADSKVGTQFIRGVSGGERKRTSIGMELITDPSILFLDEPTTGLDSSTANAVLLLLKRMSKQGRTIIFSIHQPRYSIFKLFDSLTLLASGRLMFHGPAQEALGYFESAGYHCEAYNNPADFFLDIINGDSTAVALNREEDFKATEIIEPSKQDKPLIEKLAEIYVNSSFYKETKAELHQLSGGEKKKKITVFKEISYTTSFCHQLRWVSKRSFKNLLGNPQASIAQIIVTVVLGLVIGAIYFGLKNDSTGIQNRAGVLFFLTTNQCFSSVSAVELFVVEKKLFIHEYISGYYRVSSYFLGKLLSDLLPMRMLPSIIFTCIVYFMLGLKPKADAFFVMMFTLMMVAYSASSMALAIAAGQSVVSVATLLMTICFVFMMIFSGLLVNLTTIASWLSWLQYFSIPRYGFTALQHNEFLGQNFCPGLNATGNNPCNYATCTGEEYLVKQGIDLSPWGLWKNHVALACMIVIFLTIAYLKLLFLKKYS
Caspase-3 (Homo sapiens), sequence (P42574 whole entry, looked up): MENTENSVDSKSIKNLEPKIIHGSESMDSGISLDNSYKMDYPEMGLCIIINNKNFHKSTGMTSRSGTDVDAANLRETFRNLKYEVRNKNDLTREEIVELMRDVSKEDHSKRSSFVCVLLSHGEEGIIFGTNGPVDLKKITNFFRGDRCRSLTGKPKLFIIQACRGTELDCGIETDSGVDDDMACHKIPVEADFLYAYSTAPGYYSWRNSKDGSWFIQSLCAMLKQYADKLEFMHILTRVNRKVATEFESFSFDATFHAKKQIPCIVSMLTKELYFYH
Apoptosis regulator Bcl-2 (Homo sapiens), sequence (P10415 whole entry, looked up): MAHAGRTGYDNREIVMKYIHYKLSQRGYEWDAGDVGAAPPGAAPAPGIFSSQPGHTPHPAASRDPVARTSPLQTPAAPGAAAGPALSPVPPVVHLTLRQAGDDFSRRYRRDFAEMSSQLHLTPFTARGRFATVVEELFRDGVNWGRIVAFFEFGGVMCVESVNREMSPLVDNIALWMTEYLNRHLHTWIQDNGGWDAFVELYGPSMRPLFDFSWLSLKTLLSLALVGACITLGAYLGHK

For the molecule `C1=CCCC=CCCC=CCC1`, the molecule was called inactive in assay [1], in assay [2], in assay [3], in assay [4], in assay [5] and in [6]. Also, the molecule was classed as inactive (in assay [7]; in [8]; in assay [9]; with BCL2L11 (gene 10018); in assay [10]; in assay [11]). For the same molecule, the outcome (in assay [12]; in the assay with Caspase-3 (Homo sapiens); in assay [13]; in [14]; in assay [15]; in assay [16]) was inactive.
Regarding `C[C@](N)(Cc1ccc(O)c(O)c1)C(=O)O`, the molecule was classed as inactive in assay [1], in assay [2], in [3], in [4], in [5] and in [6]. In addition, the call (in assay [7]; in assay [8]; with BCL2L11 (gene 10018); in assay [10]; in assay [11]; in assay [12]) was inactive. Moreover, the molecule was classed as inactive (with Caspase-3 (Homo sapiens); in assay [17]; in assay [13]; in [15]; in assay [16]).
With `CC(C)=CCC/C(C)=C\CO`, the result in [1], in [2], in assay [3], in assay [4], in [5] and in assay [6] was inactive. Besides, the result (in assay [7]; in assay [8]; with BCL2L11 (gene 10018); in assay [10]; in [11]; in assay [12]) was inactive. Further, the call (in the assay with Caspase-3 (Homo sapiens); in assay [14]) was inactive.
In general, AC50 refers to the concentration at which the activity in the assay is half-maximal. For the molecule `COc1ccc(/C=C/S(=O)(=O)NC(=O)c2ccc(C)cc2Cl)cc1`, the results for the AC50 in assay [1] and in [15] were 79.3 µM (active) and 89.8 µM (active), respectively. Further, the outcome in assay [2], in [3], in assay [4], in [5], in assay [6] and in assay [7] was inactive. The result (in [8]; with BCL2L11 (gene 10018); in assay [10]; in assay [11]; in assay [12]; with Caspase-3 (Homo sapiens)) was inactive. For the same molecule, the call in assay [17], in assay [13], in [14] and in assay [16] was inactive.
Regarding `Cn1cnc([N+](=O)[O-])c1Sc1ncnc2nc[nH]c12`, the AC50 in assay [1] was 11.2 µM (active); in [7] it was 8.77 µM (active); in the assay with BCL2L11 (gene 10018) it was 7.34 µM (active); in assay [10], 15.8 µM (active); in [13] it was 0.9 µM (active); in assay [15], 5.23 µM (active). Also, the outcome in assay [2], in assay [3], in assay [4], in assay [5], in assay [6] and in assay [8] was inactive. Besides, the outcome (in assay [11]; in assay [12]; with Caspase-3 (Homo sapiens); in assay [17]) was inactive.
